From PubChem BioAssay (NCATS) come the findings set out here.

Results filed as inconclusive are left out. Active and inactive are the calls of the source. The call rests on the fitted dose curve; in most records, active means well fitted inhibition curve with a large enough effect; inconclusive means small, poorly fitted or top-dose-only effect; inactive means flat fitted curve, though single readings scatter.
Potency means the concentration at half of the fitted maximal effect.

For one assay, the system named is CP265. Kind of assay: qHTS profiling for inhibitors of Plasmodium falciparum proliferation (AID 504749). Further: nearly all actives have a fitted effect of over 60% in size.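 On activity, negative = inhibition: 0% = DMSO vehicle and full inhibition = artemisinin control.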 The settings on record: P. falciparum in erythrocytes, SYBR Green DNA, 72 h; series mostly up to 28.7 µM; activity, negative = inhibition: at the top concentration. The method, boiled down: (§1)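 SYBR Green fluorescence of parasite DNA, read after lysis and overnight dark incubation, measured growth over 72 h in erythrocyte culture at 0.3% parasitemia and 2.5% hematocrit. Data normalised to DMSO and 0.29 uM artemisinin, with plate-drift correction.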
(In general: Quantitative high-throughput screening tests each substance at several concentrations.)
Regarding `O=C(CCCN1CCC(n2c(=O)[nH]c3ccccc32)CC1)c1ccc(F)cc1`, the Potency was 1.12 µM (active).
As for `Cc1c(Cl)c(=O)oc2cc(OP(=O)(OCCCl)OCCCl)ccc12`, the Potency is 7.94 µM (active).
On to `CN1C(=O)CN=C(c2ccccc2)c2cc([N+](=O)[O-])ccc21`, for which the “activity, negative = inhibition” value is 1.35% (inactive).
Same read-out and setting: next, `CCCCCCCCC(=O)NCc1ccc(O)c(OC)c1`: -2.64% (inactive); `c1cc2c(c(N3CCNCC3)c1)OCCO2`: -11.5% (inactive).
In the case of `CC(Cc1ccccc1)NCc1ccccc1Cl` (stereo unspecified), the Potency was 11.2 µM (active).
As for `COc1ccc(CN2CCNCC2)c(OC)c1OC`, the “activity, negative = inhibition” value was 0.78% [at 12.8 µM] (inactive).
`Clc1ccc(CO/N=C(\Cn2ccnc2)c2ccc(Cl)cc2Cl)c(Cl)c1`: the Potency was 4.47 µM (active).
With `C[C@]12Cc3nonc3C[C@@H]1CC[C@@H]1[C@@H]2CC[C@@]2(C)[C@H]1CC[C@]2(C)O`, the “activity, negative = inhibition” value is -28.5% (inactive).
With `ClC1=C(Cl)C2(Cl)C(CBr)CC1(Cl)C2(Cl)Cl` (stereo unspecified), the “activity, negative = inhibition” value was 0.144% (inactive).
On to `CN1C[C@@H](NS(=O)(=O)N(C)C)C[C@@H]2c3cccc4c3c(cn4C)C[C@H]21`, for which the “activity, negative = inhibition” value is -22.8% (inactive).
`O=C(NC(=O)c1c(F)cccc1F)Nc1cc(Cl)c(OC(F)(F)C(F)C(F)(F)F)cc1Cl` (stereo unspecified): the Potency is 7.94 µM (active).
As for `CNC(=O)Oc1cccc2ccccc12`, the “activity, negative = inhibition” value is -3.05% (inactive).
As for `COC(=O)C1=CCCN(C)C1`, the “activity, negative = inhibition” value was 8.6% (inactive).
`COc1ccc(C(=O)N2CCCC2=O)cc1`: the “activity, negative = inhibition” value was 3.35% (inactive).
As for `Oc1c(Br)cc(Br)cc1Br`, the “activity, negative = inhibition” value is 0.586% (inactive).
Consider `CC(C)(O)C(Cl)(Cl)Cl`, for which the Potency was 2.51 µM (active).
Take `C[N+](C)(C)CCOC(=O)C(O)(c1ccccc1)c1ccccc1`: the “activity, negative = inhibition” value was 5.66% (inactive).
Regarding `C[C@]12C=CC(=O)C=C1CC[C@@H]1[C@@H]2CC[C@@]2(C)[C@H]1CC[C@]2(C)O`, the “activity, negative = inhibition” value was 7.22% (inactive).

Another assay concerns CP266. The description is as above. The settings on record: P. falciparum in erythrocytes, SYBR Green DNA, 72 h; series mostly up to 28.7 µM; activity, negative = inhibition: at the top concentration. The essentials: as §1
`CC[C@]1(O)CC[C@H]2[C@@H]3CCC4=CCCC[C@@H]4[C@H]3CC[C@@]21C`: the “activity, negative = inhibition” value is -12.2% (inactive).
Same read-out and setting: as for `CN1C(=O)CN=C(c2ccccc2)c2cc([N+](=O)[O-])ccc21`, the figure is 7.26% (inactive); as for `CC(Cc1ccccc1)NCc1ccccc1Cl` (stereo unspecified), -6.99% (inactive).
In the case of `Nc1ccc(N)cc1`, the “activity, negative = inhibition” value was -21.6% (inactive).
Still for that read-out and setting: next, `C[C@]12Cc3nonc3C[C@@H]1CC[C@@H]1[C@@H]2CC[C@@]2(C)[C@H]1CC[C@]2(C)O`: -3.74% (inactive); `ClC1=C(Cl)C2(Cl)C(CBr)CC1(Cl)C2(Cl)Cl` (stereo unspecified): -9.72% (inactive); `O=C(NC(=O)c1c(F)cccc1F)Nc1cc(Cl)c(OC(F)(F)C(F)C(F)(F)F)cc1Cl` (stereo unspecified): 1.81% (inactive).
Turning to `CNC(=O)Oc1cccc2ccccc12`, the “activity, negative = inhibition” value was -28.3% (inactive).
Still for that read-out and setting: next, `COC(=O)C1=CCCN(C)C1`: -13.8% (inactive); `COCC(=O)N(c1c(C)cccc1C)C(C)C(=O)OC` (stereo unspecified): 1.49% (inactive); `COc1ccc(C(=O)N2CCCC2=O)cc1`: 2.61% (inactive).
Regarding `Oc1c(Br)cc(Br)cc1Br`, the “activity, negative = inhibition” value was 9.22% (inactive).

The next assay has as its system CP268. The description is as above. The settings on record: P. falciparum in erythrocytes, SYBR Green DNA, 72 h; series mostly up to 28.7 µM; activity, negative = inhibition: at the top concentration. The method, boiled down:
as §1
For the compound `O=C(CCCN1CCC(n2c(=O)[nH]c3ccccc32)CC1)c1ccc(F)cc1`, the Potency was 3.61 µM (active).
Regarding `CC[C@]1(O)CC[C@H]2[C@@H]3CCC4=CCCC[C@@H]4[C@H]3CC[C@@]21C`, the “activity, negative = inhibition” value was -20.4% (inactive).
In the case of `Cc1c(Cl)c(=O)oc2cc(OP(=O)(OCCCl)OCCCl)ccc12`, the Potency is 12 µM (active).
Turning to `CN1C(=O)CN=C(c2ccccc2)c2cc([N+](=O)[O-])ccc21`, the “activity, negative = inhibition” value was -2.29% (inactive).
On the same count and under the same terms, as for `CCCCCCCCC(=O)NCc1ccc(O)c(OC)c1`, the figure is -2.69% (inactive); as for `c1cc2c(c(N3CCNCC3)c1)OCCO2`, -8.47% (inactive).
For `C=CCOC(Cn1ccnc1)c1ccc(Cl)cc1Cl` (stereo unspecified), the Potency was 15.1 µM (active).
As for `C[C@]12Cc3nonc3C[C@@H]1CC[C@@H]1[C@@H]2CC[C@@]2(C)[C@H]1CC[C@]2(C)O`, the “activity, negative = inhibition” value was -1.52% (inactive).
For the compound `ClC1=C(Cl)C2(Cl)C(CBr)CC1(Cl)C2(Cl)Cl` (stereo unspecified), the “activity, negative = inhibition” value was 3.79% (inactive).
Same read-out and setting: next, `CN1C[C@@H](NS(=O)(=O)N(C)C)C[C@@H]2c3cccc4c3c(cn4C)C[C@H]21`: -9.68% (inactive); `O=C(NC(=O)c1c(F)cccc1F)Nc1cc(Cl)c(OC(F)(F)C(F)C(F)(F)F)cc1Cl` (stereo unspecified): -23.5% (inactive); `CNC(=O)Oc1cccc2ccccc12`: -3.65% (inactive).
With `N#Cc1nn(-c2c(Cl)cc(C(F)(F)F)cc2Cl)c(N)c1S(=O)C(F)(F)F` (stereo unspecified), the Potency was 6.01 µM (active).
As to `COC(=O)C1=CCCN(C)C1`, the “activity, negative = inhibition” value is 4.79% (inactive).
The same measure, in the same setting: next, `COCC(=O)N(c1c(C)cccc1C)C(C)C(=O)OC` (stereo unspecified): 2.69% (inactive); `COc1ccc(C(=O)N2CCCC2=O)cc1`: 0.26% (inactive).
Same read-out and setting: as for `Oc1c(Br)cc(Br)cc1Br`, the figure is -8.02% (inactive).
Regarding `CC(C)(O)C(Cl)(Cl)Cl`, the Potency was 6.01 µM (active).
Turning to `OC(O)C(Cl)(Cl)Cl`, the “activity, negative = inhibition” value was -1.07% (inactive).
With `C[N+](C)(C)CCOC(=O)C(O)(c1ccccc1)c1ccccc1`, the “activity, negative = inhibition” value is -1.76% (inactive).

The subject of a further assay is CP269. The description is as above. The settings on record: P. falciparum in erythrocytes, SYBR Green DNA, 72 h; series mostly up to 28.7 µM; activity, negative = inhibition: at the top concentration. The essentials: as §1
On to `O=C(CCCN1CCC(n2c(=O)[nH]c3ccccc32)CC1)c1ccc(F)cc1`, for which the Potency was 1.81 µM (active).
Regarding `CC[C@]1(O)CC[C@H]2[C@@H]3CCC4=CCCC[C@@H]4[C@H]3CC[C@@]21C`, the “activity, negative = inhibition” value is 3.58% (inactive).
With `Cc1c(Cl)c(=O)oc2cc(OP(=O)(OCCCl)OCCCl)ccc12`, the Potency is 12 µM (active).
In the case of `CN1C(=O)CN=C(c2ccccc2)c2cc([N+](=O)[O-])ccc21`, the “activity, negative = inhibition” value is 0.408% (inactive).
As for `CCCCCCCCC(=O)NCc1ccc(O)c(OC)c1`, the “activity, negative = inhibition” value was 11% (inactive).
The same measure, in the same setting: as for `c1cc2c(c(N3CCNCC3)c1)OCCO2`, the figure is 3.38% (inactive).
Take `C=CCOC(Cn1ccnc1)c1ccc(Cl)cc1Cl` (stereo unspecified): the Potency is 15.1 µM (active).
Same read-out and setting: as for `Clc1ccc(CO/N=C(\Cn2ccnc2)c2ccc(Cl)cc2Cl)c(Cl)c1`, the figure is 13.5 µM (active).
Consider `C[C@]12Cc3nonc3C[C@@H]1CC[C@@H]1[C@@H]2CC[C@@]2(C)[C@H]1CC[C@]2(C)O`, for which the “activity, negative = inhibition” value was -3.35% (inactive).
The same measure, in the same setting: next, `ClC1=C(Cl)C2(Cl)C(CBr)CC1(Cl)C2(Cl)Cl` (stereo unspecified): 2.62% (inactive).
Turning to `O=C(NC(=O)c1c(F)cccc1F)Nc1cc(Cl)c(OC(F)(F)C(F)C(F)(F)F)cc1Cl` (stereo unspecified), the “activity, negative = inhibition” value is 9.51% (inactive).
Regarding `CNC(=O)Oc1cccc2ccccc12`, the “activity, negative = inhibition” value is -5.3% (inactive).
For `N#Cc1nn(-c2c(Cl)cc(C(F)(F)F)cc2Cl)c(N)c1S(=O)C(F)(F)F` (stereo unspecified), the Potency is 15.1 µM (active).
With `COC(=O)C1=CCCN(C)C1`, the “activity, negative = inhibition” value is 4.93% (inactive).
Still for that read-out and setting: next, `COCC(=O)N(c1c(C)cccc1C)C(C)C(=O)OC` (stereo unspecified): 2.19% (inactive); `COc1ccc(C(=O)N2CCCC2=O)cc1`: -5.41% (inactive); `Oc1c(Br)cc(Br)cc1Br`: 0.0993% (inactive).
On to `CC(C)(O)C(Cl)(Cl)Cl`, for which the Potency is 4.26 µM (active).
Turning to `OC(O)C(Cl)(Cl)Cl`, the “activity, negative = inhibition” value is -7.91% (inactive).
Consider `C[N+](C)(C)CCOC(=O)C(O)(c1ccccc1)c1ccccc1`, for which the “activity, negative = inhibition” value was 1.82% (inactive).
